Results on eight molecules are retold here after PubChem BioAssay (NCI).

Compounds without any hit were thinned out: in the full panel of roughly 83,000, 20% have a hit.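 For each line, cells grew in 96-well plates with the test compound present at a single concentration for 48 hours.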 Unmarked numbers belong to inactive results. Calls of active or inactive are those of the source. How the source made its calls: active means growth percent below 10; inactive means the rest.

Test systems include HT29 colon; SNB-75 CNS; SNB-19 CNS; U251 CNS; PC-3 prostate; SK-MEL-5 melanoma; UACC-62 melanoma; LOX IMVI melanoma; SK-MEL-28 melanoma; SK-MEL-2 melanoma; SN12C renal; UO-31 renal; TK-10 renal; ACHN renal; CAKI-1 renal; A498 renal; CCRF-CEM leukemia; MOLT-4 leukemia; SR leukemia.
What all share (assay): NCI-60 one-dose screen, 48 h (100 = growth as untreated, 0 = no growth, -100 = all killed)
What all share (conditions): 10 µM

For the molecule `COc1cc(NC(=O)CCSc2nc3ccc(C)cc3c(=O)n2Cc2ccccc2)cc(OC)c1OC`, the growth was 78.9% with HT29 colon; -13.9% (active) in the experiment with SNB-75 CNS; 73.3% in the experiment on SNB-19 CNS; 44.3% with U251 CNS; 83% with PC-3 prostate; 90.6% in the experiment on SK-MEL-5 melanoma. Moreover, the growth is 85% in the experiment on UACC-62 melanoma; 71.6% in the experiment on LOX IMVI melanoma; 74% in the experiment on SK-MEL-28 melanoma; 52.6% in the experiment with SK-MEL-2 melanoma; 89.5% in the experiment with SN12C renal; 71.2% in the experiment on UO-31 renal. Further, the growth in the experiment on TK-10 renal was 96.1%; in the experiment on ACHN renal it was 53.3%; in the experiment on CAKI-1 renal it was 65.1%; with A498 renal it was 77.6%; in the experiment with CCRF-CEM leukemia, 105%; with MOLT-4 leukemia, 103%. Besides, the growth in the experiment on SR leukemia is 95.3%.
For `Cc1ccc(C(=O)N2C/C(=C/c3ccccc3)C(=O)/C(=C/c3ccccc3)C2)cc1`, the growth was -17.9% (active) with HT29 colon; 67.9% in the experiment on SNB-75 CNS; 83% with SNB-19 CNS; 47% with U251 CNS; 65.3% in the experiment on PC-3 prostate; 58.9% in the experiment on SK-MEL-5 melanoma. Further, the growth in the experiment on UACC-62 melanoma is 76.9%; in the experiment with LOX IMVI melanoma, -24.5% (active); with SK-MEL-28 melanoma, 79.8%; in the experiment with SK-MEL-2 melanoma it was 80.2%; in the experiment on SN12C renal, 79.5%; with UO-31 renal, 56.6%. Further, the growth is 96.7% with TK-10 renal; 72.6% with ACHN renal; 63.2% with CAKI-1 renal; 71.7% in the experiment with A498 renal; 23.3% in the experiment with CCRF-CEM leukemia; 32.6% with MOLT-4 leukemia. Also, the growth with SR leukemia is -12.4% (active).
On to `O=C(CCCCC[P+](c1ccccc1)(c1ccccc1)c1ccccc1)NC(COC(=O)C(Cl)Cl)(COC(=O)C(Cl)Cl)COC(=O)C(Cl)Cl`, for which the growth with HT29 colon was 96.6%; in the experiment with SNB-75 CNS it was 103%; in the experiment with SNB-19 CNS, 98.3%; in the experiment with U251 CNS, 97.1%; in the experiment on PC-3 prostate, 90.5%; with SK-MEL-5 melanoma, 92.4%. Further, the growth in the experiment with UACC-62 melanoma is 98%; with LOX IMVI melanoma, 102%; in the experiment on SK-MEL-28 melanoma, 108%; in the experiment on SK-MEL-2 melanoma it was 100%; in the experiment on SN12C renal, 96.8%; in the experiment on UO-31 renal, 94%. Also, the growth was 87.4% in the experiment on TK-10 renal; 113% with ACHN renal; 107% with CAKI-1 renal; 89.7% with A498 renal; 88.7% in the experiment on CCRF-CEM leukemia; 97.6% in the experiment with MOLT-4 leukemia. The growth with SR leukemia was 88.8%.
Consider `CCN(CC)CCC(=O)Nc1cccc2c1C(=O)c1c(c(O)c3ccccc3c1O)C2=O`, for which the growth is 57.5% in the experiment with HT29 colon; 38% in the experiment on SNB-75 CNS; 77.3% in the experiment on SNB-19 CNS; 64.6% in the experiment on U251 CNS; 45.4% in the experiment on PC-3 prostate; 47.6% with SK-MEL-5 melanoma. The growth is 79.6% with UACC-62 melanoma; 40.6% in the experiment on LOX IMVI melanoma; 34% in the experiment on SK-MEL-28 melanoma; 112% with SK-MEL-2 melanoma; 59.5% with SN12C renal; -68% (active) in the experiment with UO-31 renal. The growth was 95.6% in the experiment with TK-10 renal; 21.6% with ACHN renal; 14% with CAKI-1 renal; 71.4% in the experiment on A498 renal; -3.1% (active) in the experiment on CCRF-CEM leukemia; 2.61% (active) in the experiment on MOLT-4 leukemia. Moreover, the growth with SR leukemia was 6.44% (active).
`Nc1c(C(=O)Nc2cccc(F)c2)sc2nc3c(cc12)C(=O)CCC3`: the growth in the experiment with HT29 colon is 16.7%; in the experiment on SNB-75 CNS, 24.9%; in the experiment with SNB-19 CNS, 48.9%; with U251 CNS, 32.1%; in the experiment with PC-3 prostate it was 20.7%; in the experiment on SK-MEL-5 melanoma, 43.2%. For the same molecule, the growth is 43.4% in the experiment with UACC-62 melanoma; 46.5% in the experiment with LOX IMVI melanoma; 49.7% with SK-MEL-28 melanoma; 43.3% with SK-MEL-2 melanoma; 37.4% in the experiment with SN12C renal; 56.1% in the experiment on UO-31 renal. The growth was 85.5% with TK-10 renal; 53.6% in the experiment on ACHN renal; 28% in the experiment with CAKI-1 renal; -12.1% (active) in the experiment on A498 renal; 17.9% in the experiment on CCRF-CEM leukemia; 66.3% with MOLT-4 leukemia. Further, the growth in the experiment on SR leukemia was 16.1%.
For the molecule `Nc1c(C(=O)Nc2cccc(Br)c2)sc2nc3c(cc12)C(O)CCC3` (configuration not stated), the growth in the experiment with HT29 colon is 5.13% (active); in the experiment with SNB-75 CNS, 31.2%; in the experiment with SNB-19 CNS, 62.2%; in the experiment on U251 CNS it was 19.3%; in the experiment on PC-3 prostate, 23%; in the experiment with SK-MEL-5 melanoma, 31.6%. Moreover, the growth is 48.9% in the experiment with UACC-62 melanoma; 46.2% in the experiment with LOX IMVI melanoma; 63.2% with SK-MEL-28 melanoma; 58.7% with SK-MEL-2 melanoma; 37.3% in the experiment with SN12C renal; 31.9% in the experiment on UO-31 renal. The growth in the experiment on TK-10 renal is 56.7%; in the experiment with ACHN renal, 51.4%; in the experiment on CAKI-1 renal, 25.6%; in the experiment on A498 renal, -8.73% (active); in the experiment on CCRF-CEM leukemia, 12.2%; with MOLT-4 leukemia it was 14%. In addition, the growth with SR leukemia was 3.95% (active).
Consider `COc1cc(-c2cc(/C=C3\C(=O)Nc4ccc(Cl)cc43)[nH]n2)cc(OC)c1OC`, for which the growth with HT29 colon is 24.2%; in the experiment on SNB-75 CNS, -5.13% (active); with SNB-19 CNS, 49.9%; in the experiment with U251 CNS it was 32.1%; in the experiment with PC-3 prostate it was -13.2% (active); in the experiment with SK-MEL-5 melanoma it was -68.8% (active). The growth was -59.6% (active) with UACC-62 melanoma; 5.85% (active) with LOX IMVI melanoma; -1.56% (active) with SK-MEL-28 melanoma; -19.1% (active) with SK-MEL-2 melanoma; 7% (active) in the experiment on SN12C renal; 9.62% (active) with UO-31 renal. In addition, the growth with TK-10 renal is 27.5%; in the experiment with ACHN renal, 23.9%; in the experiment on CAKI-1 renal it was 17.5%; in the experiment with A498 renal, 41.1%; in the experiment with CCRF-CEM leukemia, 10.7%; in the experiment with MOLT-4 leukemia it was -4.3% (active). For the same molecule, the growth in the experiment on SR leukemia is 20.4%.
Regarding `COc1cc(/C=C2\CCCC3=C2N=C2SC=NN2C3c2cc(OC)c(OC)c(OC)c2)cc(OC)c1OC` (configuration not stated), the growth in the experiment on HT29 colon is 3.26% (active); with SNB-75 CNS, 19.7%; in the experiment with SNB-19 CNS it was 46.4%; in the experiment with U251 CNS, 8.08% (active); in the experiment with PC-3 prostate it was 66.4%; with SK-MEL-5 melanoma, 16.3%. In addition, the growth is -51.7% (active) in the experiment with UACC-62 melanoma; -36.9% (active) in the experiment on LOX IMVI melanoma; 42.5% with SK-MEL-28 melanoma; 89.3% in the experiment with SK-MEL-2 melanoma; 7.13% (active) with SN12C renal; 36% in the experiment on UO-31 renal. Also, the growth in the experiment with TK-10 renal is 17.5%; in the experiment with ACHN renal, 15.3%; in the experiment with CAKI-1 renal it was 9.47% (active); in the experiment with A498 renal it was 24.5%; in the experiment on CCRF-CEM leukemia, 2.74% (active); with MOLT-4 leukemia, -2.28% (active). Further, the growth in the experiment on SR leukemia was 7.88% (active).
